Experimental data published in PubChem BioAssay AID651724 (National Center for Advancing Translational Sciences (NCATS), 2012).
Screen size: about 340,000 compounds; about 1,700 (0.5%) were called active. Another 2% or so got no clear call; they are omitted. Cut-off read from the data, not from the text of the source: active = activity change below about -65%; inconclusive = mostly about -30% to -63%; inactive = weaker than that. Shown is part of a subset that was picked to be rich in actives.

tested on: CtBP / adenovirus E1A interaction (AlphaScreen); assay: qHTS Assay for Inhibitors of the CtBP/E1A Interaction; conditions: AlphaScreen GST-E1A/His-CtBP binding, 1536-well; active compounds read low
Text: Carboxyl-terminal binding protein (CtBP) is a co-repressor for many transcription factors. […] Our studies have shown that CtBP is overexpressed in multiple human cancers, including lung, breast, and head and neck cancers. In particular, it is over-expressed in 50% of primary lung cancer and 90% of metastatic lesions. CtBP suppresses epithelial-specific genes as well as genes critical for apoptosis, providing the underlying molecular mechanism for its role in tumorigenesis. […] Based on the above data, we hypothesize that 1) CtBP suppresses the pro-apoptotic and epithelial genes, therefore overexpressed CtBP in human cancer cells increases EMT and cancer survival; 2) decreasing CtBP's function represents a targeted therapy for lung cancer and potentially multiple cancer types. As a co-repressor, CtBP binds to E1A and other transcription factors through a conserved peptide motif to carry out its action. Inhibiting this interaction using small molecules can potentially serve as effective cancer therapeutics.
To this end, we have developed a homogenous AlphaScreen assay targeting the CtBP/E1A interaction. We performed a large scale HTS of the Molecular Libraries Small Molecule Repository (MLSMR) to identify inhibitors of the CtBP/E1A interaction as potential anti-cancer therapeutics. Compounds identified can also be used as chemical probes to better understand the biological functions of CtBP.
NIH Chemical Genomics Center [NCGC]
NIH Molecular Libraries Probe Centers Network [MLPCN]
Assay Submitter (PI): Rui Zhao, University of Colorado Denver
The first step of the 5uL AlphaScreen assay is to dispense assay buffer (50 mM Tris, pH 8.0, 300 mM NaCl, 0.05% BSA, 0.02% Tween 20, 1 mM TCEP) into a Greiner 1536 white solid bottom microtiter plate (789175-F). Five microliters is added to Column 1, 4 uL is added to Column 2 and 3 uL is added to Columns 3 through 48. A 5X protein solution (125 nM GST-E1A protein + 125 nM His-tagged CtBP protein) is mixed and 1 uL is dispensed to Columns 3-48. Using a 1536 pintool, 23 nL of compound is transferred to the assay plate and the plate is incubated with a lid at 37 deg C in the dark for two hours. A solution of 5X AlphaScreen beads is mixed (50 ug/mL Glutathione linked donor beads + Nickel chelated acceptor beads) and 1 uL is dispensed to Columns 2-48. The assay plate is incubated for one hour, with a lid, at 37 deg C in the dark. The plate is read using a Perkin Elmer Envision using an AlphaScreen protocol.
% is set by controls: 0 for no effect and ±100 for the full control effect.

SMILES | activity change
COc1cccc(C(c2nnnn2-c2ccc3c(c2)OCCO3)N2CCC3(CC2)C(=O)NCN3c2ccccc2)c1OC (stereo not given) | -13% (inactive)
CCOC(=O)[C@]12Cc3cc(OC)ccc3[C@H]1N(C(C)C)C(=O)c1ccccc12 | -1.62% (inactive)
O=C(N/N=C/c1c(O)n(C2CC2)c(=S)[nH]c1=O)c1ccccc1 | -92.7% (active)
Cc1cccc(-n2c(O)c(/C=N/N3CCOCC3)c(=O)[nH]c2=S)c1 | 9.2% (inactive)
O=c1[nH]c(=O)n(CCc2ccc(F)cc2)c(O)c1/C=N/N1CCCCC1 | -1.47% (inactive)
COC(=O)CN(CCCl)P1(=O)OCCCN1CCCl (stereo not given) | 2.9% (inactive)
CCC(C)n1c(O)c(/C=N/Nc2nc3c(c(=O)n(C)c(=O)n3C)n2C)c(=O)[nH]c1=S (stereo not given) | -83.2% (active)
O=c1[nH]c(=O)n(Cc2ccccc2)c(O)c1/C=N/Nc1c(F)c(F)c(F)c(F)c1F | 4.41% (inactive)
COc1ccc(-n2nnnc2C(c2cccc3ccccc23)N2CCC(n3c(=O)[nH]c4ccccc43)CC2)cc1 (stereo not given) | -14.3% (inactive)
O=C(N/N=C/c1c(O)n(Cc2ccccc2)c(=O)[nH]c1=O)c1ccccc1 | -72.7% (active)
O=C(N/N=C/c1c(O)n(C2CC2)c(=S)[nH]c1=O)c1ccccc1Cl | -92.7% (active)
O=c1[nH]c(=S)n(C2CC2)c(O)c1/C=N/N1CCOCC1 | -2.5% (inactive)
COc1ccc(CCn2c(O)c(C=NC3CC3)c(=O)[nH]c2=O)cc1OC | -7.4% (inactive)
CCCCC(=O)N/N=C/c1c(O)n(CCC2=CCCCC2)c(=O)[nH]c1=O | -82.9% (active)
O=c1[nH]c2ccccc2n1C1CCN(C(c2ccccc2)c2nnnn2Cc2ccccc2)CC1 (stereo not given) | -12.7% (inactive)
O=C(NCC1=C(c2ccc3ccccc3c2)C[C@@H]2CC[C@H]1N2Cc1ccco1)c1cccs1 | -23.4% (inactive)
COC(=O)C1=C(c2ccc(OCc3ccccc3)cc2)C[C@@H]2CC[C@H]1N2C(=O)NCc1ccc(Cl)cc1 | 0.0513% (inactive)
CC(=CCOc1ccc2ccc(=O)oc2c1)C1=CC(=O)C(C)(C)O1 | 1.99% (inactive)
CC(C)c1ccc(-n2c(O)c(/C=N/N3CCOCC3)c(=O)[nH]c2=S)cc1 | -2.7% (inactive)
O=C1NCN(c2ccccc2)C12CCN(C(c1cccs1)c1nnnn1C1CCCCC1)CC2 (stereo not given) | -7.02% (inactive)
O=c1[nH]c2ccccc2n1C1CCN(C(c2ccnc3ccccc23)c2nnnn2Cc2ccccc2)CC1 (stereo not given) | -7.28% (inactive)
CCOC(=O)[C@]12Cc3ccccc3[C@H]1N(C1CCCCC1)C(=O)c1cc(OC)ccc12 | -16.5% (inactive)
COC(=O)C[C@H]1CC[C@H]2NC[C@@H](O)COC[C@@H]2O1 | -7.3% (inactive)
COc1ccccc1-n1c(O)c(C=NC2CC2)c(=O)[nH]c1=O | 7.53% (inactive)
CC/C(=N\NC(=O)c1ccccc1O)c1c(O)n(Cc2ccccc2)c(=O)[nH]c1=O | -5.73% (inactive)
